PubChem BioAssay (NCATS)
Inconclusive results are not listed. Entries that show only a call come without a potency. Calls of active or inactive are those of the source. The call rests on the fitted dose curve; in most records, active means well fitted cell-killing curve with a large enough effect; inconclusive means small, poorly fitted or top-dose-only effect, or effect the other way; inactive means flat fitted curve, though single readings scatter.

Tested on: PA-1
Assay: Primary qHTS to identify gynecologic anti-cancer compounds using libraries of approved drugs and bioactive compounds (AID 1345084); further: nearly all actives have a fitted effect of over 55% in size
Conditions: Gynecologic cancer cell panel viability, ATPlite luminescence, 48 h; series mostly up to 57.5 µM
Procedure, shortened: (§1)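 Cytotoxicity screen measuring ATP content by luciferase luminescence. Each compound is applied at five concentrations for 48 h at 37 C with 5% CO2.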
Potency means the concentration at half of the fitted maximal effect.

Structure (SMILES)	Potency
CC1(C)[C@H](C(=O)O)N2C(=O)C[C@H]2S1(=O)=O	inactive
O=C(O)CCn1c2c(c3ccccc31)C[C@H](NS(=O)(=O)c1ccc(F)cc1)CC2	inactive
CCOCC(O)COc1ccc(NC(=O)CC[S+](C)C)cc1 (stereo not given)	inactive
Cc1cccc(Nc2ccncc2S(=O)(=O)NC(=O)NC(C)C)c1	inactive
CNS(=O)(=O)CCc1ccc2[nH]cc(C3CCN(C)CC3)c2c1	inactive
CC(C)(C)NC(=O)[C@H]1CC[C@H]2[C@@H]3CC[C@H]4NC(=O)C=C[C@]4(C)[C@H]3CC[C@]12C	inactive
C[C@@H]1C[C@H]2[C@@H]3CCC4=CC(=O)C=C[C@]4(C)[C@@]3(Cl)[C@@H](O)C[C@]2(C)[C@@]1(OC(=O)c1ccco1)C(=O)CCl	inactive
Cc1cc(NS(=O)(=O)c2ccc(N)cc2)no1	inactive
O=NN(CCCl)C(=O)NC1CCCCC1	inactive
CNCC[C@H](Oc1cccc2ccccc12)c1cccs1	inactive
COc1cnc(NS(=O)(=O)c2ccc(N)cc2)nc1	inactive
Cn1nnc2c(C(N)=O)ncn2c1=O	inactive
OC(Cn1cncn1)(Cn1cncn1)c1ccc(F)cc1F	inactive
CCOC(=O)c1ccc(OC(=O)CCCCCN=C(N)N)cc1	inactive
CC1=NN(c2ccccc2)C(=O)C1	inactive
C[C@@H]1CN(c2c(F)c(N)c3c(=O)c(C(=O)O)cn(C4CC4)c3c2F)C[C@H](C)N1	inactive
CCN(C)C(=O)Oc1cccc([C@H](C)N(C)C)c1	inactive
Cc1ncc([N+](=O)[O-])n1CCO	inactive

Structure (SMILES)	Potency
CN1CCN(c2c(F)cc3c(=O)c(C(=O)O)cn4c3c2OCN4C)CC1	inactive
CN(CCOc1ccc(CC2SC(=O)NC2=O)cc1)c1ccccn1 (stereo not given)	inactive
Cc1onc(-c2ccccc2Cl)c1C(=O)N[C@@H]1C(=O)N2[C@@H]1SC(C)(C)[C@@H]2C(=O)O	inactive
Cc1nnc(NS(=O)(=O)c2ccc(N)cc2)s1	inactive
Nc1ccc(S(=O)(=O)Nc2ccccn2)cc1	inactive
Cc1noc(NS(=O)(=O)c2ccc(N)cc2)c1C	inactive
C#CCN[C@@H]1CCc2ccccc21	inactive
CCCN[C@H]1CCc2nc(N)sc2C1	inactive
NS(=O)(=O)c1cc2c(cc1Cl)NC(C(Cl)Cl)NS2(=O)=O (stereo not given)	inactive
CC[C@H](NC(C)C)[C@H](O)c1ccc(O)c2[nH]c(=O)ccc12	inactive
O=C(O)c1cc(=O)[nH]c(=O)[nH]1	inactive
Cn1c(=O)c2c(ncn2CC(O)CO)n(C)c1=O (stereo not given)	inactive
CO[C@@H]1[C@@H](OC(N)=O)[C@@H](O)[C@H](Oc2ccc3c(O)c(NC(=O)c4ccc(O)c(CC=C(C)C)c4)c(=O)oc3c2C)OC1(C)C	inactive
NCCCC(O)(P(=O)(O)O)P(=O)(O)O	inactive
CCn1cc(C(=O)O)c(=O)c2cc(F)c(N3CCNCC3)nc21	inactive
COc1nc(N)nc2c1ncn2[C@@H]1O[C@H](CO)[C@@H](O)[C@@H]1O	inactive
COc1ccccc1OCC(O)COC(N)=O (stereo not given)	inactive

Tested on: SKOV3
Assay: as above
Conditions: Gynecologic cancer cell panel viability, ATPlite luminescence, 48 h; series mostly up to 57.5 µM
Procedure, shortened: as §1

Structure (SMILES)	Potency
CC1(C)[C@H](C(=O)O)N2C(=O)C[C@H]2S1(=O)=O	inactive
O=C(O)CCn1c2c(c3ccccc31)C[C@H](NS(=O)(=O)c1ccc(F)cc1)CC2	inactive
CCOCC(O)COc1ccc(NC(=O)CC[S+](C)C)cc1 (stereo not given)	inactive
Cc1cccc(Nc2ccncc2S(=O)(=O)NC(=O)NC(C)C)c1	inactive
CNS(=O)(=O)CCc1ccc2[nH]cc(C3CCN(C)CC3)c2c1	inactive
CC(C)(C)NC(=O)[C@H]1CC[C@H]2[C@@H]3CC[C@H]4NC(=O)C=C[C@]4(C)[C@H]3CC[C@]12C	12.6 µM (active)
C[C@@H]1C[C@H]2[C@@H]3CCC4=CC(=O)C=C[C@]4(C)[C@@]3(Cl)[C@@H](O)C[C@]2(C)[C@@]1(OC(=O)c1ccco1)C(=O)CCl	inactive
Cc1cc(NS(=O)(=O)c2ccc(N)cc2)no1	inactive
O=NN(CCCl)C(=O)NC1CCCCC1	inactive
CNCC[C@H](Oc1cccc2ccccc12)c1cccs1	20 µM (active)
COc1cnc(NS(=O)(=O)c2ccc(N)cc2)nc1	inactive
Cn1nnc2c(C(N)=O)ncn2c1=O	inactive
OC(Cn1cncn1)(Cn1cncn1)c1ccc(F)cc1F	inactive
CCOC(=O)c1ccc(OC(=O)CCCCCN=C(N)N)cc1	inactive
CC1=NN(c2ccccc2)C(=O)C1	inactive
C[C@@H]1CN(c2c(F)c(N)c3c(=O)c(C(=O)O)cn(C4CC4)c3c2F)C[C@H](C)N1	inactive
CCN(C)C(=O)Oc1cccc([C@H](C)N(C)C)c1	inactive
Cc1ncc([N+](=O)[O-])n1CCO	inactive

Structure (SMILES)	Potency
CN1CCN(c2c(F)cc3c(=O)c(C(=O)O)cn4c3c2OCN4C)CC1	inactive
CN(CCOc1ccc(CC2SC(=O)NC2=O)cc1)c1ccccn1 (stereo not given)	inactive
Cc1onc(-c2ccccc2Cl)c1C(=O)N[C@@H]1C(=O)N2[C@@H]1SC(C)(C)[C@@H]2C(=O)O	inactive
Cc1nnc(NS(=O)(=O)c2ccc(N)cc2)s1	inactive
Nc1ccc(S(=O)(=O)Nc2ccccn2)cc1	inactive
Cc1noc(NS(=O)(=O)c2ccc(N)cc2)c1C	inactive
C#CCN[C@@H]1CCc2ccccc21	inactive
CCCN[C@H]1CCc2nc(N)sc2C1	inactive
NS(=O)(=O)c1cc2c(cc1Cl)NC(C(Cl)Cl)NS2(=O)=O (stereo not given)	inactive
CC[C@H](NC(C)C)[C@H](O)c1ccc(O)c2[nH]c(=O)ccc12	inactive
O=C(O)c1cc(=O)[nH]c(=O)[nH]1	inactive
Cn1c(=O)c2c(ncn2CC(O)CO)n(C)c1=O (stereo not given)	inactive
CO[C@@H]1[C@@H](OC(N)=O)[C@@H](O)[C@H](Oc2ccc3c(O)c(NC(=O)c4ccc(O)c(CC=C(C)C)c4)c(=O)oc3c2C)OC1(C)C	inactive
NCCCC(O)(P(=O)(O)O)P(=O)(O)O	inactive
CCn1cc(C(=O)O)c(=O)c2cc(F)c(N3CCNCC3)nc21	inactive
COc1nc(N)nc2c1ncn2[C@@H]1O[C@H](CO)[C@@H](O)[C@@H]1O	inactive
COc1ccccc1OCC(O)COC(N)=O (stereo not given)	inactive
